40 compounds from PubChem BioAssay (Tox21) can be followed below.

SMILES strings stand for the structures. Records with an inconclusive call do not appear. Calls of active or inactive are those of the source. The call rests on the fitted dose curve.

The nature of the assay: qHTS assay for small molecule agonists of the p53 signaling pathway - cell viability (AID 651633).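 Further: p53RE-bla HCT reporter cells with a stable beta-lactamase p53 reporter; nearly all actives have a fitted effect of over 30% in size.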 The note with it: p53RE-bla HCT-116 viability, ATP luminescence, 16 h; series mostly up to 83.3 µM. The text has this:
National Center for Advancing Translational Sciences [NCATS]
NIH Chemical Genomics Center [NCGC]
U.S. Environmental Protection Agency [EPA]
National Institutes of Environmental Health Sciences [NIEHS]
National Toxicology Program [NTP]
U.S. Food and Drug Administration [FDA]
p53, a tumor suppressor protein, is activated following cellular insult, including DNA damage and other cellular stresses. The activation of p53 regulates cell fate by inducing DNA repair, cell cycle arrest, apoptosis, or cellular senescence. The activation of p53, therefore, is a good indicator of DNA damage and other cellular stresses. […] The activation of the reporter gene under culture conditions can be detected by fluorescence intensity. This cell line was used to screen the Tox21 compound library in a 1536-well plate format and to identify agonists that activate the p53 signaling pathway.
Tox21 Assay Protocol Summary:
The p53RE-bla cells were dispensed at 4,000 cells/5 ul/well in 1536-well black wall/clear bottom plates using a Multidrop dispenser. After the assay plates were incubated at a 37 C/5% CO2 incubator for 5 hours, 23 nL of compounds dissolved in DMSO, positive controls or DMSO only was transferred to the assay plate by a pin tool. The plates were incubated at 37 C for 16 hours. After 1 uL of LiveBLAzerTM B/G FRET substrate was added using a Flying Reagent Dispenser, the plates were incubated at room temperature for 2 hours, and fluorescence intensity was measured by an Envision plate reader.
For cell viability readout that measures cytotoxicity, 4 ul/well of CellTiter-Glo reagent was added into the assay plates using a Flying Reagent Dispenser. After 30 min incubation at room temperature, the luminescence intensity in the plates was measured using a ViewLux plate reader.
On the technique in general: Quantitative high-throughput screening tests each substance at several concentrations.
With `C=CC(=O)OCCC(=O)O`, the call was inactive.
`CCOCC(=O)O`: the result was inactive.
With `Brc1ccc(Br)c(Br)c1` the entry was “inactive”; with `O=C(O)CCCCCCCCC(=O)O`, “inactive”.
With `CCc1ccccc1CC` the entry was “inactive”.
Turning to `Clc1ccccn1`, the outcome was inactive.
As for `C[C@]12CC[C@@H]3c4ccc(O)cc4CC[C@H]3[C@@H]1C[C@@H](O)[C@@H]2O`, the result was inactive.
With `CC(=O)OCc1ccccc1` the entry was “inactive”.
On to `CC(O)CC(C)(C)O` (stereo not given), for which the compound was classed as inactive.
With `CCO[Si](CCC#N)(OCC)OCC` the entry was “inactive”; with `O=C(O)c1ccc(S(=O)(=O)N(Cl)Cl)cc1`, “inactive”.
With `COC(=O)c1cccnc1` the entry was “inactive”; with `CN(C)c1ccc(O)c2c1C[C@H]1C[C@H]3[C@H](N(C)C)C(=O)C(C(N)=O)=C(O)[C@@]3(O)C(=O)C1=C2O`, “inactive”; with `CC(C)(Oc1ccc(CCNC(=O)c2ccc(Cl)cc2)cc1)C(=O)O`, “inactive”.
With `COc1cc(OC)c(C(=O)CCCN2CCCC2)c(OC)c1` the entry was “inactive”.
On to `O=C1C(c2[nH]c3ccccc3c2O)=Nc2ccccc21`, for which the result was inactive.
Consider `Nc1ccc(Cl)c(N)c1`, for which the compound was classed as inactive.
Regarding `CC(C)=CCl`, the outcome was inactive.
On to `O=C1c2ccccc2CCc2ccccc21`, for which the compound was called inactive.
With `C[Si]1(C)O[Si](C)(C)O[Si](C)(C)O[Si](C)(C)O1` the entry was “inactive”; with `CCCCCCO`, “inactive”.
In the case of `CCCCCCCCCCCCCCCCO`, the compound was classed as inactive.
With `O=C(OCC1CCC2OC2C1)C1CCC2OC2C1` (stereo not given) the entry was “inactive”.
With `N#Cc1ccccc1` the entry was “inactive”.
For `COc1ccc(C)cc1N`, the call was inactive.
Regarding `O=C(O)c1cc2ccccc2cc1O`, the result was inactive.
With `NCCN1CCNCC1` the entry was “inactive”; with `CC(C)OP(=O)(CP(=O)(OC(C)C)OC(C)C)OC(C)C`, “inactive”.
With `CCCCOC(=O)c1ccc(N)cc1` the entry was “inactive”; with `Cc1ccc([N+](=O)[O-])cc1S(=O)(=O)O`, “inactive”; with `COCCCN`, “inactive”.
With `O=S(=O)(O)c1ccccc1` the entry was “inactive”.
With `NC(=S)NNC(N)=S`, the result was inactive.
With `C=C(C)[C@H]1CC=C(C)C(=O)C1` the entry was “inactive”; with `COc1ccc(N)c(C)c1`, “inactive”.
Consider `CCOCCOCCOCCO`, for which the result was inactive.
With `O=S(=O)(O)c1ccc(N=Nc2c(O)ccc3cc(S(=O)(=O)O)ccc23)cc1` the entry was “inactive”; with `CC(C)(C#N)c1cc(Cn2cncn2)cc(C(C)(C)C#N)c1`, “inactive”.
With `CC(C)(C)c1cc(Cc2cc(C(C)(C)C)c(O)c(C(C)(C)C)c2)cc(C(C)(C)C)c1O` the entry was “inactive”.
With `CC(C)CC(=O)CC(C)CC(C)C` (stereo not given) the entry was “inactive”.
